± gives the uncertainty stated by the source.
Tested on: Candidatus Liberibacter solanacearum in potato hairy roots
Assay: relative CLso titer (% of untreated control); higher = less inhibition of bacterial titer
Conditions: 10 µM; 72 h
Description: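 Primary screen of ~220 Spectrum collection (MicroSource) compounds at 10 µM (0.1% DMSO) on Candidatus Liberibacter solanacearum-infected potato hairy roots in multi-well plates (Gamborg B-5 medium, vacuum infiltrated, 21 °C, dark, 72 h). CLso titer was measured by qPCR of 16S rDNA normalised to potato RPL2 (2^-ddCq), pairwise-standardised against untreated controls, averaged over two biological replicates and expressed as % of untreated.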

Point of comparison: COC(=O)Nc1nc2cc(C(=O)c3cccs3)ccc2[nH]1, “relative CLso titer” value 79.7 ± 6.4%. Against it:
- O=S(=O)(O)CCS — higher, 110 ± 3.6%
- C[C@H]1O[C@H](O[C@H]2[C@H](O)[C@@H](O)[C@@H](O[C@H]3[C@H](O)[C@@H](O)C(O)O[C@@H]3CO)O[C@@H]2CO)[C@H](O)[C@@H](O)[C@@H]1N[C@H]1C=C(CO)[C@@H](O)[C@H](O)[C@H]1O (some centres undefined) — within error, 135 ± 70%
- CN(C)CCOC(=O)C(c1ccccc1)C1(O)CCCC1 (centres undefined) — lower, 23.4 ± 4.1%
- N[C@@H]1CONC1=O — higher, 177 ± 11%
- CC1=C(C(=O)O)N2C(=O)[C@@H](NC(=O)[C@H](N)c3ccccc3)[C@H]2SC1 — within error, 87.1 ± 16%
- C[C@@H]1NC(=O)[C@@H](N)CNC(=O)[C@H](C2CCNC(=N)N2)NC(=O)/C(=C/NC(N)=O)NC(=O)[C@H](CNC(=O)CC(N)CCCN)NC1=O.N=C1NCCC([C@@H]2NC(=O)/C(=C/NC(N)=O)NC(=O)[C@H](CNC(=O)CC(N)CCCN)NC(=O)[C@H](CO)NC(=O)[C@@H](N)CNC2=O)N1 (some centres undefined) — lower, 63.2 ± 9.8%
- Nc1ccc(C(=O)Oc2ccccc2)c(O)c1 — higher, 102 ± 12%
- CC(=O)OCC(=O)[C@@]1(O)CC[C@H]2[C@@H]3CCC4=CC(=O)CC[C@]4(C)[C@H]3C(=O)C[C@@]21C — lower, 27.6 ± 3%
- OCC(S)CS (centres undefined) — within error, 67.2 ± 36%
- CCN(CCCc1ccccc1)CCCc1ccccc1 — within error, 66.9 ± 21%
- Clc1ccc(CSC(Cn2ccnc2)c2ccc(Cl)cc2Cl)cc1 (centres undefined) — within error, 111 ± 31%
- CC1(C)[C@@H](OC(=O)CCC(=O)O)CC[C@]2(C)[C@H]3C(=O)C=C4[C@@H]5C[C@@](C)(C(=O)O)CC[C@]5(C)CC[C@@]4(C)[C@]3(C)CC[C@@H]12 — higher, 132 ± 30%
- NCCc1ccc(O)c(O)c1 — higher, 117 ± 26%
- CCC[C@@H]1C[C@@H](C(=O)N[C@@H]([C@H]2O[C@H](SC)[C@H](O)[C@@H](O)[C@H]2O)[C@H](C)Cl)N(C)C1 — within error, 80.1 ± 32%
- CC(=O)O[C@]1(C(C)=O)CC[C@H]2[C@@H]3C=C(Cl)C4=CC(=O)[C@@H]5C[C@@H]5[C@]4(C)[C@H]3CC[C@@]21C — higher, 114 ± 4.7%
- CC1(C)OC(=O)NC1=O — lower, 65.8 ± 3.9%
- C[C@@H]1O[C@@H]1P(=O)(O)O — higher, 155 ± 15%
- C[C@@H]1C[C@H]2[C@@H]3C[C@H](F)C4=CC(=O)C=C[C@]4(C)[C@@]3(F)[C@@H](O)C[C@]2(C)[C@@]1(OC(=O)c1ccco1)C(=O)SCF — within error, 92.9 ± 10%
- Nc1cccc2c1CN(C1CCC(=O)NC1=O)C2=O (centres undefined) — higher, 143 ± 43%
- C[C@]12CCC(=O)C=C1CC[C@@H]1[C@@H]2[C@@H](O)C[C@@]2(C)[C@H]1CC[C@]2(O)C(=O)CO — within error, 94.9 ± 25%
- CC12CC3CC(C)(C1)CC(N)(C3)C2 — within error, 63.3 ± 31%
- N=C(N)NC(=O)c1nc(Cl)c(N)nc1N — lower, 54.7 ± 1.4%
- C[C@@H]1C[C@H]2[C@@H]3CCC4=CC(=O)C=C[C@]4(C)[C@@]3(F)[C@@H](O)C[C@]2(C)[C@@]1(O)C(=O)COP(=O)(O)O — higher, 137 ± 29%
- CO[C@@]1(NC(=O)CSCC#N)C(=O)N2C(C(=O)O)=C(CSc3nnnn3C)CS[C@@H]21 — within error, 114 ± 30%
- O=C(O)CN1C(=O)c2cccc3cccc(c23)C1=O — higher, 145 ± 46%
- CC(NCCc1ccc(O)cc1)C(O)c1ccc(O)cc1 (centres undefined) — within error, 82.6 ± 20%
- Cc1cc(C2CCCCC2)n(O)c(=O)c1 — lower, 44.1 ± 7.6%
- O=C(O)CCC(=O)OC[C@@H](NC(=O)C(Cl)Cl)[C@H](O)c1ccc([N+](=O)[O-])cc1 — lower, 49.1 ± 3.2%
- COC(=O)C1=C(C)NC(C)=C(C(=O)OCCN(C)Cc2ccccc2)C1c1cccc([N+](=O)[O-])c1 (centres undefined) — higher, 121 ± 15%
- CC12CCC(CC1=O)C2(C)C (centres undefined) — within error, 97 ± 38%
- C[C@]12CC[C@@H]3c4ccc(O)cc4CC[C@H]3[C@@H]1CC[C@@H]2OC(=O)CCC1CCCC1 — higher, 150 ± 44%
- CN(C)CCOC(c1ccc(Cl)cc1)c1ccccn1 (centres undefined) — lower, 35.2 ± 4.8%
- Cc1onc(-c2ccccc2Cl)c1C(=O)N[C@@H]1C(=O)N2[C@@H]1SC(C)(C)[C@@H]2C(=O)O — lower, 46.2 ± 1.5%

Source: the supplement of paper PMC7669877
